Only some compounds are listed: those with a hit (about 8% of all), similar ones and a draw of the others.
SW480 rereplic: DNA re-replication induction in SW480 cells; SW480 DNA re-replication, Hoechst DNA content imaging, 48 h; 1.8% of 340,000 active; Potency, µM (top dose mostly 46.1 µM), for the others: at the top dose re-replication activation, actives largely listed as activators; AID 624297; note: % of control where 0% means no effect; nearly all actives have a fitted effect of over 55% in size
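250 cells/well; 23 nL cpd via pin tool; 48 hr, 37 C, 5% CO2; Hoechst 40 min; imager read of total nuclear intensity, ex 405/em 500-530 nm.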
HT1080-NT tox: kills 2HG-producing HT-1080-NT fibrosarcoma cells; HT-1080-NT fibrosarcoma viability, CellTiter-Glo ATP luminescence, 48 h; Potency, µM (doses to about 46.1 µM), inactives show at the highest dose activity, negative = less viability, most hits filed as cytotoxic; 1.6% of 360,000 active;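 note: NT is the 2HG producing partner of a matched IDH1 knockdown line; 0% = DMSO-treated cells and -100% = media-only wells without cells; nearly all actives have a fitted effect of over 55% in size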
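HT-1080-NT; 750 cells/well; 5% FBS RPMI; 48 h compound, 37 degrees C; CellTiter-Glo luminescence; curve fitting and curve-class assignment.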
MCF10A rereplic: DNA re-replication induction in MCF 10a cells; 2.9% of 350,000 active; MCF 10A DNA re-replication, Hoechst nuclear intensity, 48 h; Potency, µM (highest dose often 46.1 µM), for the others: at the top dose activity, positive = re-replication, usual class: activators; note: % of control where 0% means no effect; nearly all actives have a fitted effect of over 50% in size
HT1080 IDH1KD tx: kills HT-1080 cells with IDH1 knockdown; HT-1080 IDH1 knockdown viability, ATP luminescence, 48 h; Potency, µM (top dose mostly 46.1 µM), inactives show top-dose activity, negative = toxicity, actives largely listed as cytotoxic; 2% of 360,000 active;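 note: 0% = DMSO wells and -100% = cell-free medium wells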
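IDH1KD HT-1080 cells, 750/well, RPMI + 5% FBS; compound pinned after 2 h settling; 48 h, 37 °C; CellTiter-Glo luminescence; % activity normalised to DMSO and no-cell wells; curves fitted, classed by r2 and efficacy.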
KB-V1 MDR tox: KB-V1 MDR subline cytotoxicity; KB-V1 MDR cells viability, CellTiter-Glo, 72 h; Potency, µM (top dose mostly 46.1 µM), hits mostly cytotoxic; 3.4% of 400,000 active; AID 1347076; note: % is set by controls: 0 for no effect and ±100 for the full control effect; nearly all actives have a fitted effect of over 60% in size
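Cytotoxicity via CellTiter-Glo luminescence after 72 h compound exposure at 37 degrees C. Cells: drug-selected KB-V1 line, DMEM phenol-red free plus 10% FBS. Compounds tested at multiple concentrations; normalized data fitted to concentration-effect curves.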
KB-3-1 tox: KB-3-1 parental cell cytotoxicity; KB-3-1 viability, CellTiter-Glo ATP luminescence, 72 h; 1.4% of 400,000 active; AID 1347075; Potency, µM (highest dose often 46.1 µM), most hits filed as cytotoxic; note: % is set by controls: 0 for no effect and ±100 for the full control effect; nearly all actives have a fitted effect of over 60% in size
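Cytotoxicity measured as CellTiter-Glo luminescence after 72 h at 37 C. Compound titrations were pinned onto drug-naive KB-3-1 parental adenocarcinoma cells grown in DMEM with 10% FBS, and normalized data fitted to concentration-response curves.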
* marks the source's active call; other numbers are inactive results; i = inactive; ? = inconclusive; nt = no result given; ! = repeats disagree; [ ] = remark or other dose. Calls come from the whole dose curve; as a rule, active = well fitted curve in the direction sought with a large enough effect; inconclusive = small, poorly fitted or top-dose-only effect, or another doubt; inactive = no such curve, though single readings can be large; an effect the other way counts as inactive or inconclusive. Potency is the fitted concentration of half-maximal effect.

SMILES | SW480 rereplic | HT1080-NT tox | MCF10A rereplic | HT1080 IDH1KD tx | KB-V1 MDR tox | KB-3-1 tox
OCCC1CN(Cc2nc(-c3ccccc3)cs2)CCN1CCc1ccccc1 (stereo not given) | -6% | -13% | 2.9µM* | -1% | i | ?
Cc1cccc(N2CCN(C(=O)CC(NC(=O)c3ccccc3Cl)c3ccccc3)CC2)c1C (stereo not given) | ? | -17% | ? | -16% | i | i
COC(=O)Nc1nc2ccc(C(=O)c3ccccc3)cc2[nH]1 | 0.29µM* | nt | ? | nt | nt | nt
CCCOC(=O)c1cccc(NC(=O)COc2ccc([N+](=O)[O-])cc2)c1 | -2% | -11% | 12% | ? | ? | i
CCCCCCCCCCN(CCCCCCCCCC)c1ccc(/C=C/c2ccnc3ccccc23)cc1 | nt | nt | nt | nt | i | i
Cc1cccc(-c2nc(S(=O)(=O)c3ccc(Cl)cc3)c(N3CCCCCC3)o2)c1 | nt | nt | nt | nt | i | i
O=C(COc1ccccc1Br)NCCc1nc2ccccc2[nH]1 | -3% | 4% | -5% | 7% | 15µM*! | i
O=C(NC12CC3CC(CC(C3)C1)C2)c1ccc(-c2ccccc2Cl)o1 | 9% | ? | 16µM* | ? | i | ?
COc1ccc(CNC(=O)CCCN2C(=O)CCn3nc(-c4cn(C)c5ccccc45)cc32)cc1 | nt | nt | nt | nt | i | i
Cc1ccc(S(=O)(=O)NCCc2nnc3ccc(SCc4ccccc4F)nn23)cc1 | nt | nt | nt | nt | i | i
Cc1cc(N/N=C/c2ccc(O)cc2)c2cccc(C)c2n1 | ? | ? | ? | ? | i | i
Cc1ccc(Nc2nc(Nc3ccc(Cl)cc3)nc(N3CCOCC3)n2)cc1 | nt | nt | nt | nt | i | i
O=C(NC1CCCCC1)c1cc([N+](=O)[O-])ccc1N1CCCCC1 | 0% | -10% | -6% | -5% | 9.2µM* | i
COc1ccc(OC)c(/C=C/c2cc3ccccc3c[n+]2C)c1 | nt | nt | nt | nt | i | ?
CC(C)CC(NC(=O)C1CCC(C)CC1)C(=O)NCc1cccnc1 (stereo not given) | 0% | 4% | 1% | 0% | 18µM* | i
O=C(CCS(=O)(=O)c1ccccc1)N(CCCN1CCOCC1)c1nc2c(F)cccc2s1 | 23µM* | -6% | 13µM* | ? | ? | ?
COc1ccccc1C(=O)N1CCN(c2nc3cc(C)cc(C)c3cc2C#N)CC1 | nt | 0% | nt | -7% | ? | i
COc1ccc(N2CCC(CNC(=S)Nc3cc(C)cc(C)c3)C2)cc1 (stereo not given) | ? | ? | ? | ? | i | i
C(=C\c1ccc2ccccc2n1)/c1cccnc1 | nt | nt | nt | nt | i | ?
CCC(=O)N1CCc2cc(Br)cc(S(=O)(=O)CCC(=O)NCc3ccccc3)c21 | nt | nt | nt | nt | ? | i
CC(C)c1ccc(/C=C2\C=Cc3ccccc32)cc1 | nt | nt | nt | nt | i | i
COCCNc1nnc(SCC(=O)Nc2cc(-c3ccccc3)nn2-c2ccccc2)s1 | -3% | -9% | 1% | 6% | 16µM* | i
COc1ccc2nc(NC(=O)Nc3cccc4ccccc34)sc2c1 | -19% | ? | 9.2µM* | ? | i | i
CC(C(=O)c1ccccc1)[n+]1cccc(Cl)c1 (stereo not given) | nt | nt | nt | nt | i | i
CSc1ccc(C(c2c(C(=O)O)[nH]c3ccccc23)c2c(C(=O)O)[nH]c3ccccc23)cc1 | ? | -5% | 21µM* | -6% | i | i
SMILES | SW480 rereplic | HT1080-NT tox | MCF10A rereplic | HT1080 IDH1KD tx | KB-V1 MDR tox | KB-3-1 tox
COc1ccc2nc(C)cc(N/N=C/c3ccccc3)c2c1 | 16µM* | -3% | 23µM* | 0% | 21µM* | i
O=C(CN1N=C(c2ccccc2)CCC1=O)NCc1ccccc1 | -4% | 14% | -1% | 15% | i | i
CCCS(=O)(=O)N1CC(=O)N(c2ccccc2F)C(C)(C(=O)NC2CCCCCC2)C1 (stereo not given) | nt | nt | nt | nt | i | i
O=[N+]([O-])c1ccc(Oc2ccc(F)cc2)c2ccncc12 | -2% | ? | ? | -4%[9.24 µM] | i | i
CCC(c1nnnn1-c1c(C)cccc1C)N1CCN(c2ccc(C(F)(F)F)cc2[N+](=O)[O-])CC1 (stereo not given) | nt | 29µM* | nt | -10% | i | i
O=C(CS)Nc1ccc2ccccc2c1 | ? | 21µM* | 0% | 21µM* | i | i
CCC(C(=O)Nc1cc(Cl)c(OC)cc1OC)c1ccccc1 (stereo not given) | 2% | 0% | 8% | -8% | i | i
O=C(CCCN1C(=O)S/C(=C\C=C\c2ccccc2)C1=O)Nc1ccc(O)cc1 | ? | ? | 12µM* | 21µM* | i | i
CCC(c1nnnn1-c1ccc2c(c1)OCCO2)N1CCN(C/C=C/c2ccccc2)CC1 (stereo not given) | nt | -21% | nt | -23% | 8.2µM* | i
CCOC(=O)c1ccc(NS(=O)(=O)c2ccc(SC)cc2)cc1 | 6% | 1% | 23µM* | -11% | 23µM* | i
Cc1cccc(CN2CCN(CC(=O)NCCc3ccc(Cl)cc3)C2=O)c1 | nt | nt | nt | nt | i | i
CC(NC(=O)c1cc2c(=O)n3ccccc3nc2n(CC2CCCO2)c1=N)c1ccccc1 (stereo not given) | 6.5µM* | 0% | 5.8µM* | 0% | ? | i
CC(=O)c1c(C)[nH]c(C(=O)N2CCN(c3ccc(F)cc3)CC2)c1C | -2% | ? | 2% | 10µM* | ? | i
CC1=C(C(=O)OCc2ccc(C)cc2)C(c2ccccc2C(F)(F)F)CC(=O)N1 (stereo not given) | nt | nt | nt | nt | ? | i
CN(C)CCNC(=O)c1ccc(Sc2ccc(Br)cc2)c([N+](=O)[O-])c1 | -2% | 23µM* | ? | 18µM* | ? | ?
O=[N+]([O-])c1ccc(/C=[N+](\[O-])[C@@H]2CCCC[C@@H]2/[N+]([O-])=C/c2ccc([N+](=O)[O-])o2)o1 | 2.9µM* | -20% | 23µM* | -2% | 21µM* | ?
CC(=O)Nc1ccc(NC(=O)c2cnn(-c3ccccc3)c2C2CCN(C(=O)OC(C)(C)C)CC2)cc1 | nt | nt | nt | nt | i | i

Screening data: PubChem, National Center for Advancing Translational Sciences (NCATS)
